Source: PubChem BioAssay (National Center for Advancing Translational Sciences (NCATS))
NPC1 promoter act – activators of NPC1 promoter; Huh7 NPC1 promoter luciferase reporter, 24 h; Potency, µM (titrated, usually from 9.22 µM), usual class: activators; 320,000 tested, 2.4% active; AID 485313; further: nearly all actives have a fitted effect of over 60% in size
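Quantitative HTS used a cell-based reporter: Huh7 cells stably bearing the NPC1 promoter upstream of luciferase were treated with compounds for 24 h, and promoter activation was read as luminescence.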
Rab9 promoter act – activates the Rab9 promoter. Huh7 Rab9 promoter-luciferase reporter, luminescence, 24 h. 320,000 tested, 2.8% active. Potency, µM (top dose mostly 9.22 µM), usual class: activators; further: nearly all actives have a fitted effect of over 60% in size
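Cell-based reporter: Huh7 stable for Rab9 promoter-driven luciferase, plated in reduced-serum medium with 10% FBS at 1500 cells/well, compound-treated 24 h at 37 °C, luminescence read after 10 min reagent.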
FLuc modulator – inhibits or activates purified firefly luciferase, miR-21 counter-screen | P08659 | purified FLuc, Km substrates, luminescence inhibition | Potency, µM (highest dose often 57.5 µM), most hits filed as inhibitors | 360,000 tested, 6.9% active; further: nearly all actives have a fitted effect of over 55% in size
Target sequence (P08659 whole entry, looked up): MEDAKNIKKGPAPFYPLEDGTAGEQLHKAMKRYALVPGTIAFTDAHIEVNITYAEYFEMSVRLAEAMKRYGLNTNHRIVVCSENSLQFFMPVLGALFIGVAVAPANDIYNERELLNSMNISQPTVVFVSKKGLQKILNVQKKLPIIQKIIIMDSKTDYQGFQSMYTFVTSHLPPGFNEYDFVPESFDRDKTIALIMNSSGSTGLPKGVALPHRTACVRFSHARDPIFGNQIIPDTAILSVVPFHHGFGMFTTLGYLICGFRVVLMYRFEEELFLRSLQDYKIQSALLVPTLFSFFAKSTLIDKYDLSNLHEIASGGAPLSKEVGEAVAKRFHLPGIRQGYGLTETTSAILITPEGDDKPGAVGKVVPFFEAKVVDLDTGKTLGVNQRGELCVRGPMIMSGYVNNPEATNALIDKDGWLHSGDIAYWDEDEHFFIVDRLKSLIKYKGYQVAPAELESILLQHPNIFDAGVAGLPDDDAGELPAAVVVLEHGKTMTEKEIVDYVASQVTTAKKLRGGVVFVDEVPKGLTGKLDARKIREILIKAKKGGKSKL
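Purified P. pyralis luciferase (10nM final) with 10uM D-luciferin and 10uM ATP (Km levels) in 50mM Tris acetate pH 7.5, 10mM Mg acetate, 0.01% Tween-20, 0.05% BSA; qHTS 6-point titration, ~60 µM downward; luminescence read.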
SMN2 splice enh – SMN2 splice variant enhancement; HEK293 SMN2-luciferase splicing reporter, luminescence, 30-36 h; Potency, µM (doses to about 46.1 µM), most hits filed as activators; 210,000 tested, 2.8% active; further: nearly all actives have a fitted effect of over 55% in size
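qHTS luciferase splicing reporter: luminescence rises when SMN2 exon 7 is included in transfected HEK293 cells. Compound exposure lasted 30-36 h at 37C, with 4.5 mM final sodium butyrate as control, followed by a ONE-Glo read.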
p53 reactivator – mutant p53 re-activation in reporter cells; 320,000 tested, 0.063% active; Potency, µM (series often up to 92.2 µM), usual class: activators; H1299 p53-A138V BP100-luciferase reporter, luminescence, 24 h; AID 504706; further: nearly all actives have a fitted effect of over 45% in size
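p53-null H1299 cells stably carrying temperature-sensitive p53-A138V and a BP100-luciferase reporter were pinned with compounds (4-point, 1:5 series) and held 24 hrs at 37 deg C. Luminescence was read 10 min after detection reagent.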
ELG1 genotoxic – induces genotoxicity in HEK293T cells with luciferase-tagged ELG1 | AID 504466 | Potency, µM (highest dose often 46 µM), usual class: activators | 330,000 tested, 1.3% active | HEK293T ELG1-luciferase reporter, luminescence, 16 h; further: nearly all actives have a fitted effect of over 60% in size
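Genotoxic stress is detected as increased luminescence from luciferase-tagged ELG1 in HEK293T cells, measured with ONE-Glo after a 16 hr treatment at 37 °C.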
Hits are given with their value; [ ] = remark or other dose. In the library only some 7.3% were active in any assay of this set; here they are far more common. The call rests on the fitted dose curve; in most records, active means well fitted curve in the direction sought with a large enough effect; inconclusive means small, poorly fitted or top-dose-only effect, or another doubt; inactive means no such curve, though single readings can be large; an effect the other way counts as inactive or inconclusive.

Results for O=C(Cn1c(=O)nc(-c2ccccc2)c2ccccc21)NCCc1ccc(Cl)cc1 ?
FLuc modulator: inactive

What do the screens show for `COc1cc(/C=N/Nc2nc(Nc3ccc(C)cc3)nc(-n3nc(C)cc3C)n2)cc(OC)c1OC`?
NPC1 promoter act: inactive; Rab9 promoter act: inactive; FLuc modulator: inconclusive; SMN2 splice enh: inactive; p53 reactivator: inactive; ELG1 genotoxic: inactive

How did O=Nc1ccc(O)c2ncccc12 do in these assays?
NPC1 promoter act: inactive; Rab9 promoter act: inactive; FLuc modulator: inactive; p53 reactivator: inactive; ELG1 genotoxic: inconclusive

What do the screens show for `COc1ccc(/C=C/C(=O)NC(=S)N2CCOCC2)cc1`?
NPC1 promoter act: 3.5µM; Rab9 promoter act: 1.6µM; FLuc modulator: 11µM; p53 reactivator: inconclusive; ELG1 genotoxic: inconclusive

Results for N#C/C(=C/c1ccc([N+](=O)[O-])cc1)C(=O)Nc1ccccc1O ?
NPC1 promoter act: inactive; Rab9 promoter act: inactive; FLuc modulator: inconclusive; SMN2 splice enh: inactive; p53 reactivator: inactive; ELG1 genotoxic: inactive

Results for C/C(=C\C(=O)c1ccc(C)o1)Nc1ccc2c(c1)OCO2 ?
NPC1 promoter act: 2.82µM; Rab9 promoter act: 2.24µM; FLuc modulator: 4.78µM; SMN2 splice enh: inactive; p53 reactivator: inactive; ELG1 genotoxic: inconclusive

How did Cc1nc(-c2cccnc2)sc1CCNS(=O)(=O)c1ccc(F)cc1 do in these assays?
FLuc modulator: inactive

How did CCOC(=O)c1sc2ccc(S(=O)(=O)N3CC(C)CC(C)C3)cc2c1N (stereo not drawn) do in these assays?
NPC1 promoter act: inactive; Rab9 promoter act: inactive; FLuc modulator: inactive; SMN2 splice enh: inactive; p53 reactivator: inactive; ELG1 genotoxic: inactive

How did COc1ccc2nc(NC(=O)CSCc3c(C)noc3C)sc2c1 do in these assays?
NPC1 promoter act: inactive; Rab9 promoter act: inactive; FLuc modulator: inconclusive; p53 reactivator: inactive; ELG1 genotoxic: inconclusive

What do the screens show for `COC(=O)Nc1ccc(OCC(=O)N2CCOCC2)cc1`?
NPC1 promoter act: inactive; Rab9 promoter act: inactive; FLuc modulator: inactive; SMN2 splice enh: inactive; p53 reactivator: inactive; ELG1 genotoxic: inactive

How did Cc1ccc(NC(=O)c2cc(S(=O)(=O)N3CCC(C)CC3)cn2C)cc1Cl do in these assays?
FLuc modulator: inactive

What do the screens show for `O=c1cc(-c2cccc(O)c2)oc2ccc(O)cc12`?
SMN2 splice enh: 14µM

How did COc1ccccc1/C=N/NC(=O)c1cccc(NC(=O)c2ccccc2C)c1 do in these assays?
NPC1 promoter act: inactive; Rab9 promoter act: inactive; FLuc modulator: 15.1µM; p53 reactivator: inactive; ELG1 genotoxic: inactive

Results for COc1ccc(-c2ccc(-c3nnc(-c4cc(OC)ccc4OC)o3)cc2)cc1 ?
NPC1 promoter act: inactive; Rab9 promoter act: inactive; FLuc modulator: inactive; SMN2 splice enh: inactive; p53 reactivator: inactive; ELG1 genotoxic: inactive

How did CC(/C=N/NC(=O)c1cc(-c2ccc(C)s2)[nH]n1)=C\c1ccccc1 do in these assays?
NPC1 promoter act: inactive; Rab9 promoter act: inactive; FLuc modulator: inconclusive; SMN2 splice enh: inactive; p53 reactivator: inactive; ELG1 genotoxic: inactive

What do the screens show for `O=C(Cn1nnc(-c2cccs2)n1)NCc1cccs1`?
NPC1 promoter act: inactive; Rab9 promoter act: inactive; FLuc modulator: inactive; SMN2 splice enh: inactive; p53 reactivator: inactive; ELG1 genotoxic: inactive

How did COc1ccc(CCn2c(C)cc(C(=O)COC(=O)c3cnccn3)c2C)cc1 do in these assays?
NPC1 promoter act: inactive; Rab9 promoter act: inactive; FLuc modulator: inactive; p53 reactivator: inactive; ELG1 genotoxic: inactive

How did O=C(N/N=C/c1ccncc1)c1cccc(NC(=O)c2ccccc2Cl)c1 do in these assays?
NPC1 promoter act: inactive; Rab9 promoter act: inactive; FLuc modulator: inconclusive; SMN2 splice enh: inactive[1.84 µM]; p53 reactivator: inactive; ELG1 genotoxic: inactive

What do the screens show for `Cc1ccc(NC(=O)Nc2ccccc2)cc1[N+](=O)[O-]`?
NPC1 promoter act: inconclusive; Rab9 promoter act: inconclusive; FLuc modulator: 8.5µM; SMN2 splice enh: 13µM; p53 reactivator: inconclusive; ELG1 genotoxic: inactive

What do the screens show for `O=C(O)CC1(O)C(=O)N(Cc2ccccc2)c2ccccc21` (stereo not drawn)?
NPC1 promoter act: inactive; Rab9 promoter act: inactive; FLuc modulator: inactive; p53 reactivator: inactive; ELG1 genotoxic: inactive

What do the screens show for `CC(=O)c1cccc(NC(=O)CSc2n[nH]c(-c3ccncc3)n2)c1`?
NPC1 promoter act: inactive; Rab9 promoter act: inactive; FLuc modulator: inconclusive; p53 reactivator: inactive; ELG1 genotoxic: inactive

How did Cc1cccc(C(=O)Nc2ccc3ccccc3c2)c1 do in these assays?
NPC1 promoter act: inconclusive; Rab9 promoter act: 0.631µM; FLuc modulator: 2.39µM; p53 reactivator: inactive; ELG1 genotoxic: inconclusive

How did CN1/C(=C/C(=O)c2cccs2)Sc2ccccc21 do in these assays?
NPC1 promoter act: inactive; Rab9 promoter act: inactive; FLuc modulator: 1.2µM; SMN2 splice enh: 7.94µM; p53 reactivator: inconclusive; ELG1 genotoxic: 1.3µM

How did Cc1ccsc1/C=N/N=C/c1sccc1C do in these assays?
NPC1 promoter act: 4µM; Rab9 promoter act: 1.6µM; FLuc modulator: 1.1µM; ELG1 genotoxic: inconclusive

How did COc1cc(C(=O)Nc2cccc(-c3nc4cc(C)ccc4o3)c2)cc(OC)c1OC do in these assays?
NPC1 promoter act: inactive; Rab9 promoter act: inactive; FLuc modulator: 1.69µM; SMN2 splice enh: inactive; p53 reactivator: inactive; ELG1 genotoxic: inactive

Results for O=C(/C=C/c1ccccc1)Nc1ccc(N2CCCCC2)cc1 ?
NPC1 promoter act: inconclusive; Rab9 promoter act: 3.98µM; FLuc modulator: inconclusive; SMN2 splice enh: inconclusive; p53 reactivator: inactive; ELG1 genotoxic: inconclusive

Results for CC(C)(C)n1ncc2c(=O)n(Cc3c(F)ccc(Cl)c3Cl)cnc21 ?
FLuc modulator: 13µM

What do the screens show for `Cc1c(CCC(=O)N[C@@H](CCCNC(N)=O)C(=O)O)c(=O)oc2cc3oc4c(c3cc12)CCCC4`?
NPC1 promoter act: inactive; Rab9 promoter act: inactive; FLuc modulator: 15µM; p53 reactivator: inactive; ELG1 genotoxic: inactive

What do the screens show for `Cc1c(Cl)cnc(NC(=O)CSc2nnc3ccccn23)c1Cl`?
NPC1 promoter act: inactive; Rab9 promoter act: inconclusive; FLuc modulator: inconclusive; SMN2 splice enh: inconclusive; p53 reactivator: inconclusive; ELG1 genotoxic: 18µM

How did Cc1cc(NC(=O)c2oc3ccccc3c2C)ccc1-n1cnnn1 do in these assays?
NPC1 promoter act: inactive; Rab9 promoter act: inactive; FLuc modulator: 4.78µM; SMN2 splice enh: inactive; p53 reactivator: inactive; ELG1 genotoxic: inactive

Results for COc1ccc(NC(=O)c2ccc(Br)o2)cc1 ?
NPC1 promoter act: inconclusive; Rab9 promoter act: inconclusive; FLuc modulator: 9.53µM; SMN2 splice enh: 14.1µM; p53 reactivator: inconclusive; ELG1 genotoxic: inconclusive

How did Cc1nn(-c2ccccc2)c(Cl)c1/C=N/NC(=O)CCNc1n[nH]c(=O)[nH]c1=O do in these assays?
NPC1 promoter act: inactive; Rab9 promoter act: inactive; FLuc modulator: inconclusive; p53 reactivator: inactive; ELG1 genotoxic: inactive

Results for CSc1ncccc1C(=O)OCC(=O)c1cc(C)n(CC2CCCO2)c1C (stereo not drawn) ?
NPC1 promoter act: 1.1µM; Rab9 promoter act: 0.4µM; FLuc modulator: 0.6µM; p53 reactivator: inactive; ELG1 genotoxic: inconclusive
